This is a sample that favours compounds with a hit; in the whole collection about 1.6% have one here.
eIF4E-4G inh = blocks eIF4E binding to eIF4G; P63073+Q04637; TR-FRET eIF4E-eIF4GI(517-606) binding, 2 h; inhibition, % at 21.7 µM; 220,000 tested, 0.37% active; AID 782;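 active = inhibition above about 30%, limit read from the data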
eIF4H FP inh = inhibitors of RNA binding by human eIF4H; Q15056; eIF4H fluorescence polarization binding assay; inhibition, % at 35 µM; 290,000 tested, 0.94% active; AID 2012;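 note: calls also rest on retests at 20 µM and on dose response follow-up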
PERK inh = blocks human PERK kinase; CHO PERK-DD fusion, SEAP luminescence translation reporter; 220,000 tested, 0.17% active; inhibition, % at 5.6 µM;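 active = inhibition above the mean inhibition of all tested compounds plus 3 SD, set separately per screening campaign, cut at about 2.9% in these data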;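 note: PERK kinase domain activated by AP20187 dimerizer at 100 nM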
PABP polyA inh = PABP-poly(A) binding inhibition. PABP-poly(A) RNA binding, fluorescence polarization. inhibition, % at 35 µM. 290,000 tested, 1% active. AID 2014;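 note: calls also rest on retests at 20 µM and on dose response follow-up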
PABP1 MLLE inh = inhibitors of microRNA-mediated deadenylation, human PABP1 MLLE binding. P11940. GST-MLLE / FITC-PAM2 fluorescence polarization. inhibition, % at 20 µM. 360,000 tested, 0.36% active. AID 588489; in the data active = inhibition above about 35%, passing the limit was not always enough
Numbers stand for hits; 0 = inactive; ? = inconclusive; - = not tested or not shown; + = active, no number; [ ] = another dose, or the depositor's remark. Unless noted, the rule behind the calls is not given here.

SMILES	eIF4E-4G inh	eIF4H FP inh	PERK inh	PABP polyA inh	PABP1 MLLE inh
Cc1sc2ncnc(N/N=C/c3cccc(O)c3)c2c1C	0	0	0	0	0
COC(=O)c1[nH]c2ccccc2c1NC(=O)/C=C/c1ccc2c(c1)OCO2	0	0	0	120.4	0
N=C1/C(=C/c2cccs2)C(=O)N=C2SN=C(SCc3ccccc3)N12	0	0	0	0	0
Cc1ccc(C(=O)NCCCNCCCN(C)C)cn1	0	68	0	59	0
c1ccc2c(c1)NC1(CCCCCC1)n1c-2nc2ccccc21	0	0	0	0	0
CCOc1ccc(S(=O)(=O)NC2CCCCCC2)cc1	0	0	0	0	0
O=C(c1cc2ccccc2cc1OCC(O)CN1CCCCC1)N1CCCCC1 (stereo unspecified)	0	0	0	0	0
C=C(C)C(=O)Nc1ccc2c(c1)OCCOCCOCCO2	0	90.2	0	48.9	0
COc1ccccc1NC(=O)c1ccc(S(=O)(=O)N(C)C)cc1	38.0[fluorescence artefact?]	0	0	0	0
O=[N+]([O-])c1cc(Br)c(O)c(/C=N/Nc2nnnn2-c2cccc3ccccc23)c1	44[fluorescence artefact?]	0	0	0	0
O=C(NCc1ccccc1)/C(=C\c1ccccc1)NC(=O)c1ccco1	-	0	-	0	0
CNc1ccc(Br)cc(C(=O)/C=C/c2cccc(OC)c2)c1=O	0	80.5	0	+	0
O=c1c2ccccc2sn1-c1ccc(S(=O)(=O)N2CCCCC2)cc1	-	-	0	-	0
Cn1cnnc1SCC(=O)NC(=O)NC1CCCC1	0	0	0	0	0
O=C(O)c1cccc(-c2ccc(/C=N/Nc3ccc([N+](=O)[O-])cc3)o2)c1	0	0	0	21.6	0
NC(=O)NC(=O)COC(=O)c1ccc(OC(F)F)cc1	0	0	0	0	0
CC(C)CNC(=O)c1[nH]c(C(F)(F)F)nc1-c1ccccc1	-	-	-	-	0
CCN(CC)c1ccc2cc(C(=O)Nc3ccccn3)c(=O)oc2c1	0	121.7	0	117.5	0
O=C(/C=C/c1ccc([N+](=O)[O-])cc1)c1ccco1	-	0	-	0	0
CCN1CCN(C(c2ccc(C(F)(F)F)cc2)c2ccc3cccnc3c2O)CC1 (stereo unspecified)	-	0	-	0	40.6
CC1Cc2ccccc2N1S(=O)(=O)c1cnc(Cl)c(Cl)c1 (stereo unspecified)	0	0	0	0	0
Cc1ccccc1NC(=O)CSc1ccsc1[N+](=O)[O-]	0	?	0	32.5	0
CCCCCCCCCCCCCCCC[n+]1ccccc1	-	-	-	-	0
COc1ccc(-n2c(SCC(=O)NNC(=O)c3ccccc3C)nnc2-c2ccncc2)cc1	0	0	0	0	0
Cc1nc2cc(C(=O)O)ccc2s1	-	0	0	0	39.2
SMILES	eIF4E-4G inh	eIF4H FP inh	PERK inh	PABP polyA inh	PABP1 MLLE inh
CC(=O)Nc1ccc(NC(=O)CC2Nc3cccc4cccc(c34)NC2=O)cc1 (stereo unspecified)	-	106	0	84	0
C=CCn1c(COc2ccc(OC)cc2)nnc1SCn1nnc2ccccc2c1=O	0	+	0	63.1	0
COc1ccc(S(=O)(=O)N2CCC(C(=O)NCC(c3cccs3)N(C)C)CC2)cc1 (stereo unspecified)	0	0	0	0	0
O=C(O)c1ccccc1NSc1ccccc1[N+](=O)[O-]	0	0	0	0	0
CN1NC(c2ccccc2)NN(C)C1=O	-	-	-	-	0
Cc1cc(/C=C2/C(=N)N3C(=NC2=O)SN=C3S(C)(=O)=O)c(C)n1-c1ccccc1F	31	0	3.4	0	0
Cc1ccc(-n2c(C(C)n3nc(C)c([N+](=O)[O-])c3C)n[nH]c2=S)cc1 (stereo unspecified)	0	+	0	0	0
Clc1ccc(OCCn2c(-c3ccco3)nc3ccccc32)cc1	0	0	0	0	0
CCN(CC)S(=O)(=O)c1cc(C(=O)Oc2ccccc2OC)ccc1OC	0	0	0	0	0
CCCCC1=CC2=C(c3ccco3)C(=O)C(C)(OC(=O)c3ccc(OC)cc3)C(=O)C2=CN1c1ccccc1 (stereo unspecified)	0	0	-	81.3	0
Clc1ccc(CSc2nnc(CNc3cccc(Cl)c3)o2)cc1	0	63	0	5.5	0
O=C1C=CC(=O)N1c1ccccn1	-	-	-	-	0
Cc1sc2ncnc(SCC(=O)NC(=O)NCc3ccco3)c2c1C	0	82.5	0	47.4	0
CC(=O)c1cccc(S(=O)(=O)NC2CCSc3ccccc32)c1 (stereo unspecified)	-	0	-	0	47.1

Assay outcomes (PubChem)
